Source: PubChem (several laboratories)
Insulin prom up: MIN6 insulin promoter up-regulation | 190,000 compounds, 0.3% hits | MIN6 insulin promoter-GFP reporter, high-content imaging; hits give high values | z-score at 5 µM;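 active means z-score above 3 at 5 µM with at least 500 cells counted in the well; inconclusive means wells under 500 cells, flagged as cytotoxic or low count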
Lmaj promast: inhibitors of Leishmania major promastigote growth; Leishmania major promastigotes, resazurin fluorescence viability; inhibition, % at 10 µM; 200,000 compounds, 9% hits; AID 1063; in the data active means inhibition above about 50%;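 further: promastigotes grown with compound for 44 hours at 28 °C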
Insulin prom inh: TRM-6 insulin promoter activity inhibition; TRM-6 cells (human fetal islet line), insulin promoter-eGFP reporter, imaging; reporter expression induced with tamoxifen; inhibition, % at 2 µM; 130,000 compounds, 0.9% hits;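 active means inhibition above the mean plus 3 SD, with well images judged a real hit on visual review, cut at about 60% in these data, passing the limit was not always enough; inconclusive means inhibition over the cutoff but images rejected on review; inactive means inhibition not above the cutoff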
bCat KO growth: beta-catenin-lacking colon tumor cell growth suppression. HCT116 beta-catenin knockout viability, CellTiter-Glo, 60 h; hits give low values. viability, % at 10 µM. 140,000 compounds, 1.5% hits. AID 818;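 active means viability at or under a set limit, the compound median less 4 SD, cut at about 6% in these data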;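 further: 0% = Hyamine 1622 control at 20 µM and 100% = untreated cell control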
Autophagy HCS: autophagy modulation, high-content screen; 190,000 compounds, 0.98% hits; calls only at 10 µM (by protocol); MEF GFP-LC3 puncta imaging; test concentration mostly 10 µM; AID 463193;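 active means percentage of spot-positive cells more than 3 SD above its plate mean, without a fluorescence outlier flag or 80% toxicity; inconclusive means no clear call, values can overlap the other calls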;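 further: spot-positive cell cutoff set from DMSO-treated cells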
HCT116 PTEN-null: growth suppressors of cells with PTEN tumor suppressor deletion; HCT116 PTEN-null viability, CellTiter-Glo, 60 h; hits give low values; viability, % at 10 µM; 140,000 compounds, 1.2% hits;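 active means viability at or below a set limit, 4 SD under the median of all tested compounds, cut at about 3.7% in these data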;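 further: PTEN knockout HCT116 line with beta catenin targeted HCT116 as companion control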
Active calls of the source: *; i = inactive; ? = inconclusive; · = not tested or not shown; + = active, no number. Hits are enriched below; roughly 9.6% of the tested compounds scored in any of these assays.

SMILES | Insulin prom up | Lmaj promast | Insulin prom inh | bCat KO growth | Autophagy HCS | HCT116 PTEN-null
O=C(CC(c1ccccc1)c1cc(Cl)ccc1O)N1CCOCC1 (centres undefined) | 0.08 | -3 | -42 | 104 | i | 107
C(=N\n1cnnc1)/c1cccc(OCCOc2ccccc2)c1 | -0.94 | 4 | 54 | 96 | i | 92
CCOc1ccc(-c2nnc(-c3ccncc3)o2)cc1OCC | -1.1 | 78* | -25 | · | i | ·
Cc1nc2ccc(NC(=S)N3CCN(c4ccccn4)CC3)cc2nc1C | -0.87 | 9 | · | 104 | i | 100
Nc1nc(OCC(F)(F)F)cc(Oc2ccccc2F)n1 | 0.29 | 4 | · | 91 | i | 102
O=C(Oc1ccc(Cl)c2cccnc12)N1CCOCC1 | 0.75 | -6 | -16 | 88 | i | 83
Cc1cc2c3c(c1C)C1(C(=O)N3C(C)(C)CC2C)C(C#N)=C(N)Oc2cc(O)ccc21 (centres undefined) | · | 70* | -11 | 19 | i | 23
CCOc1nc(C)cc(C)c1S(=O)(=O)c1cccc(C)c1 | -1.1 | 19 | · | · | i | ·
CC(C)CCN(C(=O)Cc1ccccc1F)c1c(N)n(Cc2ccccc2)c(=O)[nH]c1=O | 0.79 | -1 | · | · | i | ·
COCCn1nnnc1C(c1ccc(OC)cc1)N1CCC(C)CC1 (centres undefined) | 0.07 | -1 | · | 93 | i | 96
CCN1CCN(CC2CC3C=CC2C3)CC1 (centres undefined) | 0.39 | 12 | 12 | 96 | i | 76
O=C(c1ccc(Cl)c([N+](=O)[O-])c1)N(c1ccccn1)c1ccccn1 | 0.16 | 70* | -24 | 69 | i | 67
Cc1ccc(CNCc2cc3c(C(C)(C)C)nn(-c4ccccc4)c3[nH]c2=O)cc1 | 0.74 | 23 | 29 | 3.7* | i | 5
Cc1cc(NC(=O)C2CCCC2)n(-c2nc3ccccc3[nH]2)n1 | 0.86 | -5 | -28 | 74 | i | 73
COc1cc(/C=C(/C#N)c2nc3ccccc3[nH]2)ccc1OCC(=O)Nc1ccccc1C(C)C | -1.3 | 40 | 19 | 1.2* | i | 0.7*
Cn1ccnc1C1CCCCN1Cc1nc(Cc2ccccc2F)no1 (centres undefined) | -0.6 | -5 | · | · | i | ·
O=C(O)CCCCCN1C(=O)C(O)=C(C(=O)/C=C/c2ccccc2)C1c1ccc2c(c1)OCO2 (centres undefined) | -0.14 | -4 | · | · | i | ·
O=C(/C=C/c1ccc(Cl)cc1)N1CCN(c2c(Cl)cccc2[N+](=O)[O-])CC1 | -0.15 | 21 | 50 | 80 | i | 82
CC1=C(C(=O)OCc2ccccc2)C(c2ccccc2-c2ccccc2)NC(=O)N1CCCCCC(=O)O (centres undefined) | -0.57 | -2 | -100 | 97 | i | 83
O=C(CCC1CCCC1)NCCCN1CCOCC1 | · | 67* | 21 | 91 | i | 101
COc1cc(CNCCCN2CCOCC2)ccc1OCC(=O)NC(C)(C)C | 0.77 | -2 | · | · | i | ·
O=C(Cn1c(=O)oc2ccccc21)c1ccccc1 | 1.2 | -1 | 73* | 95 | i | 98
Cc1ccc(C(NC(=O)NCCCN2CCOCC2)=C(Cl)Cl)cc1F | 0.42 | 81* | 19 | 11 | i | 8
Nc1cc(N)nc(SCC(=O)N2CCCCC2)n1 | 0.02 | -3 | · | 90 | i | 86
O=C(Cc1ccccc1)NNC(=O)c1ccccc1C(=O)O | 0.08 | · | · | · | · | ·
SMILES | Insulin prom up | Lmaj promast | Insulin prom inh | bCat KO growth | Autophagy HCS | HCT116 PTEN-null
COc1c(Br)cc(C(N)=O)cc1OCc1ccccc1 | 0.24 | 49 | 3 | 87 | i | 90
O=C(/C=C/c1ccc(Cl)cc1Cl)Nc1ccncc1 | · | 95* | 20 | 48 | i | 60
c1ccc(Cc2noc(CN3CCN(CCOc4ccccc4)CC3)n2)cc1 | 0.29 | 75* | · | · | i | ·
Cc1cccc(CC2CC(=O)N(CCc3ccc4c(c3)OCO4)C2=O)c1 (centres undefined) | -0.45 | 1 | · | · | i | ·
COCCN1C=C(C(=O)OC)C(c2cc3c(cc2Br)OCO3)C(C(=O)OC)=C1 | -0.38 | 62* | -18 | 64 | i | 45
CCOCCCNCC(=O)N1CCN(S(=O)(=O)c2ccc(C)cc2)CC1 | 0.5 | 88* | -337 | 106 | i | 106
CC(=O)c1cc(CN2CCC(N3CCC(C(=O)N4CCCC4)CC3)CC2)cs1 | -0.88 | 13 | -27 | · | i | ·
COc1ccc(-c2csc(N(CC3CCCO3)C(=O)c3cccs3)n2)cc1 (centres undefined) | 0.9 | 82* | 30 | 51 | i | 51
CCOc1ccc(S(=O)(=O)n2cc(-c3ccc(F)cc3)c(N)n2)cc1 | · | -1 | 87* | 85 | i | 94
CCCCn1c(SCC(N)=O)nnc1-c1ccco1 | 0.82 | -7 | 29 | 102 | i | 99
COC(=O)c1cc(C(=O)Nc2ccc(C)cn2)cc([N+](=O)[O-])c1 | -0.14 | -5 | 7 | 94 | i | 104
CCOC(=O)CNC(=O)CNC(=O)c1ccc(OC)cc1 | 0.25 | -10 | 24 | 97 | i | 105
CN1CCN(CCCC(=O)c2ccc(F)cc2)CC1 | 0.47 | 17 | 50 | 99 | i | 87
Cc1cccc(N/C(N)=N/c2nc(C)cc(C)n2)c1 | · | 14 | 0 | 72 | i | 60
CCOC(=O)c1c(/N=C/N(C)C)sc(/C=N/Nc2ccccc2)c1-c1ccccc1 | 0.32 | 95* | 25 | 83 | i | 89
COc1ccc(C(=O)c2ccc(Cl)cc2)cc1 | 0.9 | -5 | 9 | 100 | i | 112
COC(=O)c1ccc(Oc2nc(C(N)=O)cc(-c3ccccc3)n2)cc1 | · | -1 | 61* | 22 | i | 9
Cc1ccc(N(CC(=O)NC2CCCC2)C(=O)c2ccc(C)s2)cc1 | -0.36 | 19 | · | · | i | ·
O=C(CCN1C(=O)/C(=C/c2ccccc2Cl)SC1=S)NC1=NCCS1 | 0.25 | 47 | -27 | · | i | ·
COC(=O)C1=C(Nc2ccc(C)cc2)C=C(C)C(C(=O)OC)C1c1ccc(OC)cc1 (centres undefined) | · | 37 | -378 | 29 | + | 29
Cc1ccc(CN2CCN(C/C(Cl)=C/c3ccccc3)CC2CCO)o1 (centres undefined) | 0.01 | 78* | · | · | i | ·
